# Sampled rows, rich in hits. Any-hit rate of the full collection: about 3.2%.
# GBA mod: alters purified human glucocerebrosidase activity. 48,000 tested, 1.1% active. purified enzyme, resorufin glucoside fluorescence (screen aimed at inhibitors), 20 min. P04062. Potency, µM. AID 360; in the data active = potency below about 15 µM; inconclusive = mostly about 16 µM to 33 µM;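 also: the screen sought inhibitors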
#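 Normal human glucocerebrosidase (0.2 nM final) was assayed with resorufin β-D-glucopyranoside (30 uM final) in 50mM citric acid/KH2PO4, 10mM sodium taurocholate, 0.01% tween-20, pH 5.9. Compounds were titrated; fluorescence (Ex 548, Em 600) read after 20 min at RT.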
# Bst PK mod: modulators of Bacillus stearothermophilus pyruvate kinase. purified pyruvate kinase, luminescence ATP production; ribose 5-phosphate activator present at AC10. Potency, µM. 51,000 tested, 1.2% active. AID 361; in the data active = potency below about 11 µM; inconclusive = mostly about 12 µM to 25 µM;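 the screen sought inhibitors and activators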;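 also: scaled between full activation by ribose 5 phosphate and full inhibition by luteolin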
# FLuc inh: inhibitors of firefly luciferase; P08659; purified firefly luciferase, luminescence, 8 min; 72,000 tested, 2.2% active; Potency, µM (series often up to 57.1 µM), for the others: at the top dose activity change, negative = inhibition, actives largely listed as inhibitors; AID 411; active = well fitted inhibition curve with a large enough effect; inconclusive = small, poorly fitted or top-dose-only effect; also: % is scaled to controls: 0 for no effect and ±100 for the full control effect; nearly all actives have a fitted effect of over 40% in size
# Target sequence (P08659 whole entry, looked up): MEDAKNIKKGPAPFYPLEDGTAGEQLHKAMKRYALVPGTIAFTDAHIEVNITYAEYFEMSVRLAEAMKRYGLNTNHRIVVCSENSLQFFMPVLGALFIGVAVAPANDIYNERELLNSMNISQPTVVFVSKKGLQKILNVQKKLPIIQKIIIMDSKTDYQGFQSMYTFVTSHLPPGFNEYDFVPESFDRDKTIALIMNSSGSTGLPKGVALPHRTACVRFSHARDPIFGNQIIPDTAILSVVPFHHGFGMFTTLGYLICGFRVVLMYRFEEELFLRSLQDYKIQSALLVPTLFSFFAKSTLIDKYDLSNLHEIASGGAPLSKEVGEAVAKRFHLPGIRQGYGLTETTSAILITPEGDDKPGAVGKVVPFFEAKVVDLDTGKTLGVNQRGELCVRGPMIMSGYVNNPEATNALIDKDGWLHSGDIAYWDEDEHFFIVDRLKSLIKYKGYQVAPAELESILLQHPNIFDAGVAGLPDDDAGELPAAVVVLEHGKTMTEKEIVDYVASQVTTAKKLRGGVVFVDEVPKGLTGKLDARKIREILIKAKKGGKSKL
#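 Titration-based qHTS; buffer 50 mM imidazole pH 7.2, 50 mM KCl, 7 mM MgCl2, 10 uM ATP, 0.01% Tween 20, 0.05% BSA; luciferase/luciferin detector mix added after compound; 8 min, ambient; luminescence.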
# The depositor's hits bear a star; i = inactive; u = inconclusive; x = not tested or not shown; ! = not confirmed by another sample; [ ] = remark or other dose. Potency is read from the fitted curve at half-maximal effect.
SMILES,GBA mod,Bst PK mod,FLuc inh
Cc1cc(NC(=O)c2ccc3c(c2)OCO3)no1,u,x,7.94µM*
N#Cc1ccc(CN2CC3(CCN(C(=O)c4cnccn4)CC3)C2)cc1,x,x,-7.1%[11.4 µM]
COc1ccccc1OCCn1c(CO)nc2ccccc21,>76.9,>57,-4.0%
C[C@]12C=CC(=O)C=C1CC[C@@H]1[C@H]3C[C@@H](O)[C@](O)(C(=O)CO)[C@]3(C)C[C@H](O)[C@]12F,x,x,1.2%
CC(=O)NCCNc1nc(-c2cccc(C#N)c2)nc2ccccc12,x,x,0.9%[2.29 µM]
O=c1cnc2cnc(Oc3cccc(Cl)c3)nc2n1C[C@H]1CCCO1,x,x,-0.8%[11.4 µM]
CCOC(=O)N1CCN(C(=O)CSc2nnc(-c3ccc(C)c(C)c3)o2)CC1,x,x,-9.7%
CCOC(=O)CC(=O)CSc1nc2c(cc1C#N)CCCCC2,x,u,10µM*
COc1ccc(C(=O)Nc2ccc3c(c2)nc2n3CCSC2)cc1,x,u,12.6µM*
O=C(CSCc1ccccc1Cl)N1CCN(c2ccccn2)CC1,14.9*,>57,-0.7%
CCNc1ncc2nc(CCc3ccccc3)c(=O)n(-c3ccccc3)c2n1,x,x,0.6%[11.4 µM]
Cc1ccc(S(=O)(=O)N[C@H]2COC(=O)C/C=C\[C@H](C)[C@@H](NS(=O)(=O)c3ccc(C)cc3)COC(=O)C/C=C\[C@@H]2C)cc1,x,x,0.9%[11.4 µM]
Cc1cccc(-n2ncc3c(NC4CCCCC4)ncnc32)c1,x,x,10µM*
COC(=O)N1CCC2(CC1)CN(C(=O)Nc1ccccc1)C2,x,x,0.4%[11.4 µM]
O=C(Nc1scc(-c2ccccc2)c1C(=O)O)c1ccco1,>76.9,x,-9.4%
CCc1ncc(CO)n1Cc1cccc2ccccc12,x,x,4.3%[11.4 µM]
C=CCn1c(COc2cccc(C)c2)nnc1SCC(=O)NC(=O)NCc1ccco1,>76.9,>57,3.3%
Cc1ccc2nc(-c3cccc(NC(=O)c4ccc5c(c4)OCCO5)c3)oc2c1,i,x,u
CCOC(=O)NC(Nc1nc2ccccc2s1)(C(=O)OCC)C(F)(F)F (stereo not given),>76.9,>57,-0.1%
Cn1cccc1C(=O)OCc1cc(Cl)cc2c1OCOC2,12.2*,>57,-1.9%
COCCCn1cnc2c(c1=O)c1nc3ccccc3nc1n2-c1ccccc1,>76.9,>57,0.8%
CCCC(=O)Nc1cccc(-c2nc3ccccc3o2)c1,>76.9,>57,-4.2%
Nc1ncnc2c1nc(Br)n2[C@@H]1O[C@H]2COP(=O)(O)O[C@@H]2[C@H]1O,x,x,2.1%
Cc1nc(N)sc1-c1csc(Nc2ccccn2)n1,x,x,12.6µM*
O=C(Nc1cccc(-c2cn3cccnc3n2)c1)c1ccco1,x,x,-16.1%
SMILES,GBA mod,Bst PK mod,FLuc inh
Clc1ccc(Br)cc1-c1nc(-c2ccncc2)no1,>76.9,>57,0.2%
Cc1cccc(-n2ncc3c(NCc4ccc5c(c4)OCO5)ncnc32)c1,u,>57,-1.0%
CC(C)(CC(=O)Nc1ccccc1)C(=O)O,x,x,1.7%[11.4 µM]
Nc1nncn1C(=O)c1c(Cl)cccc1Cl,>76.9,u,-1.6%
OCc1ccccc1OCCOc1ccc(Cl)c2cccnc12,>76.9,3.47*,-9.5%
Fc1ccccc1-c1nc(-c2ccccc2)no1,u,5.75*,6.31µM*
c1ccc(-c2cccc(N3CCC4(CCNCC4)CC3)c2)cc1,x,x,-0.8%[11.4 µM]
Cc1noc(C)c1C(=O)N1CCC2(CCN(C(=O)NC(C)C)CC2)CC1,x,x,0.6%[11.4 µM]
Cc1ccc2c(Cl)cc(Cl)c(OCC(=O)NC(=O)NCc3ccco3)c2n1,>76.9,3.05*,-32.2%
COc1ccc(OC)c(NC(=O)c2cc3sccc3n2C)c1,>76.9,x,-26.2%
Cc1ccc(S(=O)(=O)c2c(C)nn(C(C)(C)C)c2OC(=O)c2ccc(Br)o2)cc1,12.5*,>57,-1.1%
CC(C)NC(=O)N1CC2(CCN(S(=O)(=O)c3ccccc3)CC2)C1,x,x,1.1%[11.4 µM]
O=C(Nc1ccc(OC(F)(F)F)cc1)C1=NCCN1,1.99*,i,10µM*
CN1CCN(c2ncc3nc(-c4ccc(F)cc4)c(=O)n(C4CC4)c3n2)CC1,x,x,0.6%[11.4 µM]
N#Cc1nc(-c2ccc(OCc3ccc(Cl)cc3)cc2)oc1NCCCn1ccnc1,i,0.329*,5.0%
N[C@@H](C(=O)O)c1ccc(O)c(C(=O)O)c1,x,x,-3.1%
c1ccc(-c2onc3cc4c(cc23)OCCO4)cc1,x,x,12.6µM*
Cc1ccc(-c2noc(CCC(=O)NCCN3CCc4ccccc4C3)n2)cc1,15*,>57,-1.6%
O=C(NC1=NCCS1)C12CC3CC(C1)CC(C(=O)NC1=NCCS1)(C3)C2,>76.9,>57,3.8%
C=CC(=O)N1C(=O)c2ccccc2S1(=O)=O,x,x,0.9%[11.4 µM]
Cn1c(=O)c2c(nc(NCc3ccco3)n2Cc2ccc(Cl)cc2Cl)n(C)c1=O,x,>25.6,0.7%[25.5 µM]
CC(CCc1ccccc1)NCC(O)c1ccc(O)c(C(N)=O)c1 (stereo not given),x,>25.6,0.6%[25.5 µM]
Cc1cc(C(=O)Nc2sc(C)c(-c3ccc(F)cc3)c2C(N)=O)no1,>76.9,>57,7.94µM*
CNCC[C@H](Oc1ccccc1OC)c1ccccc1,x,x,-2.2%
COc1ccc(-c2nnn(CC(=O)N(CC(=O)NC3CCCC3)c3cccc(C)c3)n2)cc1OC,x,>57,2.1%
SMILES,GBA mod,Bst PK mod,FLuc inh
CCSc1nncn1/N=C/c1ccc(OC)c(OC)c1,x,x,-19.0%
O=C(c1ccco1)N1CCn2c1nc1ccccc12,>76.9,x,-29.6%
CCOc1ccc(-c2cc(C(=O)N3CCN(C)CC3)c3ccccc3n2)cc1,>76.9,3.06*,2µM*
Nc1ccn([C@@H]2O[C@@H](CO)[C@@H](O)[C@H]2O)c(=O)n1,x,x,2.6%
CC[C@]1(O)C[C@H]2CN(CCc3c([nH]c4ccccc34)[C@](C(=O)OC)(c3cc4c(cc3OC)N(C)[C@@H]3[C@](O)(C(=O)OC)[C@H](OC(C)=O)[C@]5(CC)C=CCN6CC[C@]43[C@@H]65)C2)C1,x,x,-0.8%
CCNc1oc(-c2cccc3ccccc23)nc1C#N,>76.9,>57,-7.1%
CCOc1ccc(Nc2cc(C)nc(N3CCOCC3)n2)cc1,3.43*,1.45*,0.5%
O=c1c2cccc3c2c(nn1CN1CCOCC1)-c1ccccc1-3,>76.9,2.94*,0.1%
COC(=O)CSc1nc2cc(C)ccc2cc1C#N,>76.9,i,u
COc1cc2cc3c4cc(OC)c(OC)cc4cc[n+]3c(C)c2cc1OC,x,x,3.9%[25.5 µM]
Oc1c(C=Nc2cccnc2)sc2ccccc12,x,11.4*,12.6µM*
CC(=O)c1cccc(NC(=O)Nc2ccc(C(=O)N3CCOCC3)cc2)c1,>76.9,x,12.6µM*
COc1ccc(C(CNC(=O)COc2ccccc2C#N)N2CCOCC2)cc1 (stereo not given),>76.9,>57,0.8%
C=CCNc1ncnc2c1cnn2-c1cccc(C)c1,x,x,10µM*
NC1=NCCCC1,x,x,-0.4%
CNc1oc(-c2ccc(OCc3ccccc3)cc2)nc1C#N,>76.9,i,-0.7%
Clc1ccccc1-c1nc(NCc2cccnc2)c2ccccc2n1,x,x,0.5%[2.29 µM]
COc1ccc(-c2ccc(=O)[nH]n2)cc1,>76.9,>11.4,1.9%
COCCCn1c2nc3ccccc3nc2c2c(=O)n(Cc3ccccc3Cl)cnc21,>76.9,>57,1.6%
COc1cccc2c1[C@@H]1CN(CCCCn3c(=O)[nH]c4c(sc5ncc(-c6ccccc6)nc54)c3=O)C[C@H]1CO2,x,x,-6.4%
CC(C)=CCC/C(C)=C/COc1c2ccoc2cc2oc(=O)ccc12,x,x,-0.1%[11.4 µM]
COCCn1c(=O)c(-c2ccccc2)nc2cnc(N3CCNCC3)nc21,x,x,0.5%[11.4 µM]
O=C(Nc1ccc(Cl)cc1)N(Cc1cccs1)Cc1cccs1,x,x,1.2%
CN(C)S(=O)(=O)c1ccc(C(=O)Nc2ccc(OCC(=O)N3CCOCC3)cc2)cc1,x,x,15.8µM*

# Screening data (PubChem)
